Data from PubChem BioAssay (Tox21).
“And” between values parts separate entries of the source, which are not always exact repeats. Identical values can stand only once. Inconclusive results are not listed. The source made the active and inactive calls. Calls follow the shape of the dose curve; as a rule, active = well fitted inhibition curve with a large enough effect in the repeat runs; inconclusive = weak or mixed curves; inactive = no such curve, though single readings can be large or run the other way.

Target: Cytochrome P450 2C19 (Homo sapiens) (UniProt P33261)
Assay: Cytochrome P450 Family 2 Subfamily C Member 19 (CYP2C19) small molecule antagonists: luciferase reporter qHTS assay (AID 1671197); also: nearly all actives have a fitted effect of over 65% in size
Settings: P450-Glo CYP2C19 enzyme, luciferin luminescence, 1 h; series mostly up to 115 µM; activity change, negative = inhibition: at the top concentration
Source text: National Center for Advancing Translational Sciences [NCATS]
U.S. Environmental Protection Agency [EPA]
National Institutes of Environmental Health Sciences [NIEHS]
National Toxicology Program [NTP]
U.S. Food and Drug Administration [FDA]
Cytochrome P450 (CYP) enzymes are membrane-bound hemeproteins that play a key role in metabolism of drugs and xenobiotics. Evaluation of the effect of chemicals on CYP isozymes is useful to minimize the adverse drug reactions and toxicities in drug development process. Tox21 chemicals were tested for their effect on CYP enzyme activities by using P450-Glo (TM) screening systems (Promega Corporation, Madison, WI). These systems provide a luminescent method containing proluciferin substrates and are converted to luciferin products by CYP isozymes. The luciferin products formed are detected with a luciferin detection reagent, and the amount of light produced is proportional to CYP activity. P450-Glo (TM) CYP2C19 screening system (Catalog. No. V9880) was used to detect the compounds that interfere in CYP2C19 activity. The positive control compound used for CYP2C19 assay is ketoconazole (Sigma-Aldrich, St. Louis, MO).
Tox21 Assay Protocol Summary:
Two ul of enzyme-substrate mix was dispensed into medium binding white/solid 1536-well plates (Greiner Bio-One North America Inc., Monroe, NC) using a BioRaptr Flying Reagent Dispenser (FRD, Beckman Coulter, Brea, CA). Compounds dissolved in DMSO and positive control (ketoconazole) were transferred to the assay plates at 23 nl using a Pintool station (Wako, San Diego, CA). The assay plates were incubated at room temperature for 10 min. Then 2 ul of NADPH regeneration solution was added to each well of the assay plates using an FRD and incubated at 37C for 1 h. The reaction was stopped by adding 4 ul of detection reagent using an FRD and after 20 min incubation at room temperature the luminescence signal was measured using a ViewLux plate reader (Perkin Elmer, Shelton, CT). Data were expressed as relative luminescence units.
% is scaled to controls: 0 for no effect and ±100 for the full control effect; potency is read from the fitted curve at half-maximal effect.

Sequence of Cytochrome P450 2C19 (Homo sapiens) (P33261 whole entry, looked up): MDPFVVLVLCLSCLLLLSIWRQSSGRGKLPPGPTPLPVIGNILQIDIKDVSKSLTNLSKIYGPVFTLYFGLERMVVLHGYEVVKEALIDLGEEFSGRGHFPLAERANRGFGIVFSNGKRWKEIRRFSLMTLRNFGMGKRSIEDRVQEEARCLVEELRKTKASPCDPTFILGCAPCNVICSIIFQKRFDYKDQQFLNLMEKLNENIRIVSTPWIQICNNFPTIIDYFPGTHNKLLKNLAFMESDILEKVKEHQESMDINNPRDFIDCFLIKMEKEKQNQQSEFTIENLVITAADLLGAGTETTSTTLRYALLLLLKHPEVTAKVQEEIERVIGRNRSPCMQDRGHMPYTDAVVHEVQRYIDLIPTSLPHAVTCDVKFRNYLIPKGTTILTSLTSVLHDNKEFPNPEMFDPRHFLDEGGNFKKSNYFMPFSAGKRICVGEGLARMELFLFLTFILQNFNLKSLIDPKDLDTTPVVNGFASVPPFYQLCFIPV

SMILES	activity change, negative = inhibition	Potency
NNC(N)=O	-20.9% (inactive)	–
ClCOCCl	16.1% (inactive)	–
CCOC(=O)CCl	-18.2% (inactive)	–
Clc1ccc(C(Cl)(Cl)Cl)cn1	-8.49% (inactive)	–
C=CC=O	4.07% (inactive)	–
ClCCCCCCCl	–	39.9 µM (active)
C[C@H](CN1CCOCC1)C(C(=O)N1CCCC1)(c1ccccc1)c1ccccc1	–	96.9 µM (active)
CC1N=C(N)OC1c1ccccc1 (stereo not given)	2.03% (inactive)	–
CCC(=O)c1ccc(Cl)cc1	18.1% (inactive)	–
CCOC(=O)C(Cl)Cc1cc(-n2nc(C)n(C(F)F)c2=O)c(F)cc1Cl (stereo not given)	–	5.64 µM (active)
CNC(=O)NC(O)C(Cl)(Cl)Cl (stereo not given)	2.11% [at 52.9 µM] (inactive)	–
COC1=CC(=O)O[C@@H](/C=C/c2ccccc2)C1	–	5.72 µM (active)
CCOC1Oc2ccc(OS(C)(=O)=O)cc2C1(C)C (stereo not given)	–	3.96 µM (active)
O=C(NC(O)C(Cl)(Cl)Cl)NC(O)C(Cl)(Cl)Cl (stereo not given)	7.21% [at 52.9 µM] (inactive)	–
Cc1ccc2c(c1)C1CN(C)CCC1N2 (stereo not given)	-12.5% [at 23.6 µM] (inactive)	–
CN(C)CCN(C)C	-7.12% (inactive)	–
CON(C)C(=O)Nc1ccc(Br)cc1	–	35.6 µM (active)
COP(=O)(OC)O/C(C)=C/C(=O)N(C)C	-5.36% (inactive)	–
CCN(CC)C1CCCCC1	15% (inactive)	–
CCN[C@H](C)Cc1cccc(C(F)(F)F)c1	4.82% (inactive)	–

SMILES	activity change, negative = inhibition	Potency
CC#Cc1cc(C)nc(Nc2ccccc2)n1	–	35.5 µM (active)
O=C(Cl)C(Cl)(Cl)Cl	-7.19% (inactive)	–
C=C1C[C@@H]2[C@H](CC[C@]3(C)C(=O)CC[C@@H]23)[C@@]2(C)C=CC(=O)C=C12	–	4.36 µM (active)
Cn1c(CCCC(=O)O)nc2cc(N(CCCl)CCCl)ccc21	-17.7% [at 52.9 µM] (inactive)	–
CCC(CC)(CNC(=O)CCCO)c1cccc(OC)c1	–	7.76 µM (active)
CC(C)(C)C(=O)C(Cl)Cl	7.63% (inactive)	–
O=C(O)CBr	-1.88% (inactive)	–
O=C1C2CC=CCC2C(=O)N1SC(Cl)(Cl)Cl (stereo not given)	–	39.8 µM (active) and 8.79 µM (active)
S=C=S	–	44.3 µM (active)
CC(=O)OCC1=C(C(=O)O)N2C(=O)[C@@H](N)[C@H]2SC1	–	15.1 µM (active)
CCN[C@@H](C)Cc1cccc(C(F)(F)F)c1	24.9% [at 52.9 µM] (inactive)	–
Cl/C=C/CCl	-1.93% (inactive)	–
c1ccc2c(c1)CCNC2	–	57.9 µM (active)
COP(=O)(O)OC	–	18.5 µM (active)
CC(C)(C)C(=O)Cl	-11.2% (inactive)	–
O=CCCl	-18.6% (inactive)	–
CN(CCO)CCO	-7.58% (inactive)	–
COc1cccc([C@@]2(O)CCCC[C@@H]2CN(C)C)c1	35.9% [at 52.9 µM] (inactive)	–
CCc1ccc(C2CCNCC2)cc1	-3.38% [at 52.9 µM] (inactive)	–
Cc1ccc(Cl)c(O)c1	-2.18% [at 52.9 µM] (inactive)	–
